Laboratory results from PubChem BioAssay AID1986 (Sanford-Burnham Center for Chemical Genomics, 2009).
Screen size: about 290,000 compounds; about 890 (0.31%) were called active. Rule as the data show it: active = inhibition mostly above about 52% (no sharp cut-off); inactive = mostly below about 76%. This excerpt belongs to a sample that is enriched for actives.

Experiment: cell-free HIV fusion peptide-binding blockers – biochemical, uHTS, fluorescence dequenching, primary screen (AID 1986)
Settings: 30 min, stronger effect = higher value
[1] = measured here: repeat confirmation average inhibition, at 18.6 µM

Structure (SMILES)	inhibition (at 20 µM)	inhibition [1] [%]
Cc1cccc(NC(=O)CC2Nc3cccc4cccc(c34)NC2=O)c1 (centres undefined)	-5.8% (inactive)	–
CCCC1=NN2C(=N)/C(=C\c3ccc(SCc4ccco4)o3)C(=O)N=C2S1	-0.5% (inactive)	–
O=C(CCCn1c(=S)[nH]c2ccccc2c1=O)NCCSCc1ccccc1	1.5% (inactive)	–
O=C(O)/C=C/c1ccc([N+](=O)[O-])o1	5.1% (inactive)	–
COc1ccccc1N1C(=N)S/C(=C\c2ccc(-c3ccccc3C(=O)O)o2)C1=O	54% (active)	–
O=C(OCC1O[C@@H](OC(=O)c2cc(O)c(O)c(O)c2)[C@@H](OC(=O)c2cc(O)c(O)c(O)c2)[C@@H](OC(=O)c2cc(O)c(O)c(O)c2)[C@@H]1OC(=O)c1cc(O)c(O)c(O)c1)c1cc(O)c(O)c(O)c1 (some centres undefined)	56% (active)	–
COc1cc(/C=C(\C#N)C(=O)NCC2CCCO2)ccc1OC(C)C (centres undefined)	-1.4% (inactive)	–
COc1ccc(NS(=O)(=O)c2cccc(C(=O)Nc3ccccc3C(=O)O)c2)cc1	19.7% (inactive)	–
COc1ccccc1CNC(=O)C1CCC(CNS(=O)(=O)c2ccc(F)cc2)CC1 (centres undefined)	-1% (inactive)	–
CC1=C(C(=O)Nc2ccccn2)C(c2ccccc2)n2ncnc2N1 (centres undefined)	-2.7% (inactive)	–
CCS(=O)(=O)C1=NN2C(=N)/C(=C\c3ccc(OC(=O)c4ccco4)cc3)C(=O)N=C2S1	39.2% (inactive)	–
Cc1cc(N2CCOCC2)n2nc(C(F)(F)F)c(-c3ccccc3)c2n1	0.1% (inactive)	–
COc1ccc2nc(C)cc(NCc3cccc(C(F)(F)F)c3)c2c1	-0.7% (inactive)	–
Cc1ccccc1-n1ncc2c1CC(C)(C)CC2NC(=O)CCCN1CCCC1=O (centres undefined)	0.2% (inactive)	–
CCCOc1ccc(-c2nn(-c3ccccc3)cc2/C=C2\SC(=S)N(C3CCS(=O)(=O)C3)C2=O)cc1 (centres undefined)	-1.7% (inactive)	–
CCOc1cc(CNCCCN2CCOCC2)cc(Br)c1OCc1ccccc1Cl	0.9% (inactive)	–

Structure (SMILES)	inhibition (at 20 µM)	inhibition [1] [%]
O=C1/C(=C/c2cccc(Br)c2)SC(=S)N1/N=C/c1cc([N+](=O)[O-])ccc1O	16.7% (inactive)	–
CC(C)(C)c1ccc(NC(=O)C2CCCN(c3cnccn3)C2)cc1 (centres undefined)	-0.1% (inactive)	–
O=C(C[n+]1ccc(C(=O)NCc2ccccc2)cc1)c1ccc(Cl)cc1	1.3% (inactive)	–
CCCOc1ccc(-c2cc(C(F)(F)F)c(C#N)c(SCC(=O)O)n2)cc1	29.9% (inactive)	–
Oc1cccc(C=Nc2cccc3ccccc23)c1O	36.3% (inactive)	–
Cc1ccccc1C(=O)NC1CCN(CC(=O)Nc2nccs2)CC1	2.2% (inactive)	–
COc1ccccc1-c1ccc(/C=C2\C=CC(=O)O2)o1	70.7% (active)	59
COC(=O)c1cc(OC)c(OC)cc1NC(=O)c1csc(C)c1	-1.1% (inactive)	–
N#CC1=C(N)OC2=C(CC/C2=C\c2ccc(F)cc2)C1c1ccc(F)cc1 (centres undefined)	73.8% (inactive)	40.5
C=CCN(C(=O)CN1CCCCC1)c1nc(-c2ccccc2)cs1	-1.5% (inactive)	–
CCS(=O)(=O)C1=NN2C(=N)/C(=C\c3ccc(SCc4ccco4)o3)C(=O)N=C2S1	72.8% (active)	–
Cc1ccc(S(=O)(=O)CCSc2cccc(C(=O)Nc3ccccc3C(=O)O)c2)cc1	51.2% (active)	–
CCN(CC)Cc1c(O)ccc2c1O/C(=C\C=C\c1ccccc1)C2=O	116% (active)	143
Nc1c(C2=NCCO2)nnn1Cc1ccccc1	-0.3% (inactive)	–
Cc1cc(N2CCCC2)ccc1/C=C1/C(=O)N(C)C(=S)N1C	9.5% (inactive)	–
